Structures are written as SMILES. Results filed as inconclusive are left out. Active and inactive are the calls of the source. How the source made its calls: active means hit-call score of the fitted dose curve at least 0.9, where 1 is the maximum; inconclusive means response in the unintended direction; inactive means score below 0.9.

Experiment [1] addresses human Serotonin, 5-Hydroxytryptamine Receptor 2A (5HT2A), HTR2A (gene 3356) (UniProt P28223). As to the kind of experiment: NVS_GPCR_h5HT2A: NovaScreen (NVS) G Protein-Coupled Receptor Assay for human Serotonin, 5-Hydroxytryptamine Receptor 2A (5HT2A) (AID 2283249). In a few lines:
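Radioligand displacement on human cortex tissue extract, counted by filtration and scintillation 1.5 h post-dosing. Initial single-concentration screen at 25 uM in duplicate, concentration series in follow-up; DMSO as baseline.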

The test system of experiment [2] is rat Monoamine Oxidase, MAO-A, Central (MAOAC), gene 29253. As to the kind of experiment: NVS_ENZ_rMAOAC: NovaScreen (NVS) Enzymatic Assay for rat Monoamine Oxidase, MAO-A, Central (MAOAC) (AID 2283243).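 Further: potency refers to inhibition seen as signal drop below DMSO baseline.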 In outline: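 Lysate-based radiometric enzyme assay using rat brain tissue; 1.5 h treatment; 25 uM single-point duplicate screen, concentration-response follow-up; loss of signal versus DMSO.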

Experiment [3] concerns the target D(1A) dopamine receptor (Homo sapiens) (UniProt P21728). As to the kind of experiment: NVS_GPCR_hDRD1: NovaScreen (NVS) G Protein-Coupled Receptor Assay for human Dopamine Receptor D1 (DRD1) (AID 2283269). In outline: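 Extracted HEK293 DRD1 is incubated 1 h with compound and a tritiated or iodinated radioligand, then filtered and counted. Screening runs 25 uM in duplicate with on-plate positive and negative controls.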

The target in experiment [4] is guinea pig Opioid, Kappa 1 Receptor (OpiateK), OPRK1 (gene 100135587) (UniProt P41144). As to the kind of experiment: NVS_GPCR_gOpiateK: NovaScreen (NVS) G Protein-Coupled Receptor Assay for guinea pig Opioid, Kappa 1 Receptor (OpiateK) (AID 2283252).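 Further: radioligand displacement from kappa opioid receptor in guinea pig cerebellar membranes; active means reduced radioligand binding relative to DMSO.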 In a few lines: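 Radioligand competition binding using guinea pig cerebellum membrane fraction; 2 h exposure; filter radiodetection. Single concentration 25 uM (duplicate), follow-up concentration-response for actives.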
Chain of guinea pig Opioid, Kappa 1 Receptor (OpiateK), OPRK1 (gene 100135587) (P41144 whole entry, looked up): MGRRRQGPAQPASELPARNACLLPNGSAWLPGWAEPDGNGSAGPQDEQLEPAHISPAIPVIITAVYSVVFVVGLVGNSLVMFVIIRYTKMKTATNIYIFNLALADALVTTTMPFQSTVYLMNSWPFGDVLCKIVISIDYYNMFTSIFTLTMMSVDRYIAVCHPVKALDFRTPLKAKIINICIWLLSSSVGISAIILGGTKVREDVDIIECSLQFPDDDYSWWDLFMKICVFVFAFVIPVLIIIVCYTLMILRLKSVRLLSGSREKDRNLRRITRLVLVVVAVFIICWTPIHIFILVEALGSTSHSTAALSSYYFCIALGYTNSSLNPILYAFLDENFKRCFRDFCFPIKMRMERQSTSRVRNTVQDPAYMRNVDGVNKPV

Experiment [5] has as its target guinea pig Leukotriene D4 Receptor (LTD4), CYSLTR1 (gene 100135514) (UniProt Q2NNR5). As to the kind of experiment: NVS_GPCR_gLTD4: NovaScreen (NVS) G Protein-Coupled Receptor Assay for guinea pig Leukotriene D4 Receptor (LTD4) (AID 2283248). In a few lines: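 Guinea pig lung membrane preparation; bound radioligand measured by filter scintillation after 1 h, loss of signal versus DMSO marking displacement. Compounds tested at 25 uM in duplicate, hits retested to max 50 uM.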

In experiment [6] the target is human Adenosine A1 Receptor (AdoRA1), ADORA1 (gene 134) (UniProt P30542). Kind of experiment: NVS_GPCR_hAdoRA1: NovaScreen (NVS) G Protein-Coupled Receptor Assay for human Adenosine A1 Receptor (AdoRA1) (AID 2283254). In outline: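 Each chemical is first tested twice at 25 uM, actives later in dilution series, against a radioligand bound to human cortex membranes; after 1 h, filter-retained counts are compared with DMSO controls, lower signal indicating displacement.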
Chain of human Adenosine A1 Receptor (AdoRA1), ADORA1 (gene 134) (P30542 whole entry, looked up): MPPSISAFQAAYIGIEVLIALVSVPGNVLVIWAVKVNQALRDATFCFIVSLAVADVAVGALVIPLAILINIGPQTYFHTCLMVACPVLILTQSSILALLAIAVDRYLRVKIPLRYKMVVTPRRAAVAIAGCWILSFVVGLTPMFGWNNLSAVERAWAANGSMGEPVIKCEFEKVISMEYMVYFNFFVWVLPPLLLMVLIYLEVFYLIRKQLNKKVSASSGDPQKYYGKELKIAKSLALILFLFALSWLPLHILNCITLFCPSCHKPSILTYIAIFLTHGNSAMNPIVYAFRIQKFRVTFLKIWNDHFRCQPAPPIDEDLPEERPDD

For experiment [7], the system named is guinea pig Leukotriene B4 Receptor (LTB4), gene 100379538. As to the kind of experiment: NVS_GPCR_gLTB4: NovaScreen (NVS) G Protein-Coupled Receptor Assay for guinea pig Leukotriene B4 Receptor (LTB4) (AID 2283247). In a few lines:
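Membranes from guinea pig spleen incubated 2 h with radioligand and compound; bound counts measured by filtration and scintillation. Screened first at 25 uM in duplicate, then actives titrated to a 50 uM top concentration relative to DMSO.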

For experiment [8], the target named is human Serotonin, 5-Hydroxytryptamine Receptor 5A (5HT5A), HTR5A (gene 3361) (UniProt P47898). Kind of experiment: NVS_GPCR_h5HT5A: NovaScreen (NVS) G Protein-Coupled Receptor Assay for human Serotonin, 5-Hydroxytryptamine Receptor 5A (5HT5A) (AID 2283251). In a few lines:
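Membranes from HEK293 cells, radioligand binding read by filtration and scintillation after 1 h. Single-concentration duplicate testing at 25 uM, then concentration-response for actives; positive-direction fitting relative to DMSO.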

Experiment [9] addresses human Serotonin, 5-Hydroxytryptamine Receptor 7 (5HT7), HTR7 (gene 3363) (UniProt P34969). As to the kind of experiment: NVS_GPCR_h5HT7: NovaScreen (NVS) G Protein-Coupled Receptor Assay for human Serotonin, 5-Hydroxytryptamine Receptor 7 (5HT7) (AID 2283255).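 Further: hits reduce specific radioligand binding relative to DMSO.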 In a few lines: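 Filter-bound radioactivity counted after 1 h, with loss of specific radioligand binding fitted against DMSO. Membrane protein came from CHO cells expressing human 5HT7. Chemicals were tested first at 25 uM in duplicate, then in concentration series if active.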

Experiment [10] concerns the target human Adrenergic, Beta 1 Receptor (Adrb1), ADRB1 (gene 153) (UniProt P08588). As to the kind of experiment: NVS_GPCR_hAdrb1: NovaScreen (NVS) G Protein-Coupled Receptor Assay for human Adrenergic, Beta 1 Receptor (Adrb1) (AID 2283258). In a few lines: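 Membranes/protein extracted from human neuroepithelioma cells, radioligand competition binding read by filtration and scintillation 2 h post-dose. Single 25 uM duplicate screen, then concentration-response follow-up; DMSO as negative control.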

Experiment [11] concerns the target human Adrenergic, Alpha 2c Receptor (Adra2C), ADRA2C (gene 152) (UniProt P18825). Kind of experiment: NVS_GPCR_hAdra2C: NovaScreen (NVS) G Protein-Coupled Receptor Assay for human Adrenergic, Alpha 2c Receptor (Adra2C) (AID 2283259). In outline:
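Screened first in duplicate at 25 uM, with actives then run as concentration series. Membranes from Sf9 cells were exposed for 1 h, and displacement of radioligand was counted after filtration, using DMSO as baseline.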

Experiment [12] concerns the target human Dopamine Receptor D4.4 (DRD4.4), DRD4 (gene 1815) (UniProt P21917). Kind of experiment: NVS_GPCR_hDRD4.4: NovaScreen (NVS) G Protein-Coupled Receptor Assay for human Dopamine Receptor D4.4 (DRD4.4) (AID 2283264). In a few lines:
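Filter-binding assay with a tritiated or iodinated ligand, cell-free receptor prepared from CHO, 1 hour. Loss of bound radioactivity versus DMSO; single 25 uM duplicate screen, then concentration-response for actives.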

In experiment [13] the target is human Dopamine Receptor D2 (DRD2), DRD2 (gene 1813) (UniProt P14416). Kind of experiment: NVS_GPCR_hDRD2s: NovaScreen (NVS) G Protein-Coupled Receptor Assay for human Dopamine Receptor D2 (DRD2) (AID 2283266). In outline: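 Test compound (25 uM, duplicate in the primary screen; concentration series at follow-up) competed with radioligand for human DRD2 in CHO-derived membrane protein. Filter-based scintillation counting was done 1.5 hours after dosing, with loss of signal analysed against DMSO.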
Chain of human Dopamine Receptor D2 (DRD2), DRD2 (gene 1813) (P14416 whole entry, looked up): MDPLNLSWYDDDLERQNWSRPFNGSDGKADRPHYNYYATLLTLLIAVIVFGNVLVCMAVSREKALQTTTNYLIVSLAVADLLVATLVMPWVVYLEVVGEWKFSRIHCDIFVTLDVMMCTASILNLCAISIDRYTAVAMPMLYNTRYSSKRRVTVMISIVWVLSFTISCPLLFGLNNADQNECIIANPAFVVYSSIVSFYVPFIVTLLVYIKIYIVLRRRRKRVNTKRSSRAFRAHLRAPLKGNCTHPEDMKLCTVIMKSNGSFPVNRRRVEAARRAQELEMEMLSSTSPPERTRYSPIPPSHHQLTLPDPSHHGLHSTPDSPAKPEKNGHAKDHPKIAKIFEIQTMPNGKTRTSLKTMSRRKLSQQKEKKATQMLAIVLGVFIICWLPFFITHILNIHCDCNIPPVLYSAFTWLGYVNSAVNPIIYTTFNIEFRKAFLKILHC

For experiment [14], the target named is human Histamine 1 Receptor (H1), HRH1 (gene 3269) (UniProt P35367). As to the kind of experiment: NVS_GPCR_hH1: NovaScreen (NVS) G Protein-Coupled Receptor Assay for human Histamine 1 Receptor (H1) (AID 2283268). In outline: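 Filter-based scintillation detection of radioligand binding to human H1, 1 h incubation; chemicals screened in duplicate at 25 uM, then concentration-response; signal loss relative to DMSO taken as activity.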
Chain of human Histamine 1 Receptor (H1), HRH1 (gene 3269) (P35367 whole entry, looked up): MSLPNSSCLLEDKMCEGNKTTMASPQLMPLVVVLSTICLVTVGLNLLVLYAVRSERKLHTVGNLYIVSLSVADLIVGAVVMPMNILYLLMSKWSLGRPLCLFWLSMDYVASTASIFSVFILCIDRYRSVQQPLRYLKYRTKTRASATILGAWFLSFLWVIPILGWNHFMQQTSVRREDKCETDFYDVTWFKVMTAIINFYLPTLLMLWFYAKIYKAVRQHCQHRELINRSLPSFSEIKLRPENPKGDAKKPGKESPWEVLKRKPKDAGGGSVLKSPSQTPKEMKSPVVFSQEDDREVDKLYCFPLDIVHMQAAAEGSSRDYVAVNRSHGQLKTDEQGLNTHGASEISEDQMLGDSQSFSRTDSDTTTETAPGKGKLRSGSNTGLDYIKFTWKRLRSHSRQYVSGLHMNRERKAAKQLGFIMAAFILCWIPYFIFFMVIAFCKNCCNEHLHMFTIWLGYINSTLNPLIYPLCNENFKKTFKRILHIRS

The target in experiment [15] is Muscarinic acetylcholine receptor M3 (Homo sapiens) (UniProt P20309). Kind of experiment: NVS_GPCR_hM3: NovaScreen (NVS) G Protein-Coupled Receptor Assay for human Muscarinic, M3 Receptor (AID 2283272). In outline: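 Radioligand displacement binding on human M3 receptor in CHO-derived membranes, 1 h incubation, filter-based scintillation counting. Primary screen in duplicate at 25 uM; actives followed up in concentration series; loss of signal versus DMSO.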

Chain of D(1A) dopamine receptor (Homo sapiens) (P21728 whole entry, looked up): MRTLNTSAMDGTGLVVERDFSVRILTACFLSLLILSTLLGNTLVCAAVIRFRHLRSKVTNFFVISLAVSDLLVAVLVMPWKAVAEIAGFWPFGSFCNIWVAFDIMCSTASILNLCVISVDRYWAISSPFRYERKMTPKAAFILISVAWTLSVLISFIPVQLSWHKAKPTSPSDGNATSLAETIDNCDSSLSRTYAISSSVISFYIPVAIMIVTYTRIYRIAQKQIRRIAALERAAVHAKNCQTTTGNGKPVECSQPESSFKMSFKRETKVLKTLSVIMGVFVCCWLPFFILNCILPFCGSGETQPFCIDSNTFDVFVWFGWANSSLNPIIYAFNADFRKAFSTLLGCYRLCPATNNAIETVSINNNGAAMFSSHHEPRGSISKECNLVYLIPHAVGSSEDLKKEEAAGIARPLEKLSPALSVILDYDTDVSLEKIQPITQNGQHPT
Chain of guinea pig Leukotriene D4 Receptor (LTD4), CYSLTR1 (gene 100135514) (Q2NNR5 whole entry, looked up): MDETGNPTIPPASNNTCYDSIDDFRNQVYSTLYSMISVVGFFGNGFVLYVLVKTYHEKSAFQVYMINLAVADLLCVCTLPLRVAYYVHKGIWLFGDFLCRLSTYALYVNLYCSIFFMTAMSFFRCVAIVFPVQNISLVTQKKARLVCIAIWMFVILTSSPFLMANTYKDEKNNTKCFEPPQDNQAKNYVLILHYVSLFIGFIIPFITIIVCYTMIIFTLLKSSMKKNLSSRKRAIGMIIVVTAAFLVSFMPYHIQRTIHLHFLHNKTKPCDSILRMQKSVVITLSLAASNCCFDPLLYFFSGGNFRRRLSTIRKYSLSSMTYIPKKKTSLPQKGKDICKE
Chain of human Dopamine Receptor D4.4 (DRD4.4), DRD4 (gene 1815) (P21917 whole entry, looked up): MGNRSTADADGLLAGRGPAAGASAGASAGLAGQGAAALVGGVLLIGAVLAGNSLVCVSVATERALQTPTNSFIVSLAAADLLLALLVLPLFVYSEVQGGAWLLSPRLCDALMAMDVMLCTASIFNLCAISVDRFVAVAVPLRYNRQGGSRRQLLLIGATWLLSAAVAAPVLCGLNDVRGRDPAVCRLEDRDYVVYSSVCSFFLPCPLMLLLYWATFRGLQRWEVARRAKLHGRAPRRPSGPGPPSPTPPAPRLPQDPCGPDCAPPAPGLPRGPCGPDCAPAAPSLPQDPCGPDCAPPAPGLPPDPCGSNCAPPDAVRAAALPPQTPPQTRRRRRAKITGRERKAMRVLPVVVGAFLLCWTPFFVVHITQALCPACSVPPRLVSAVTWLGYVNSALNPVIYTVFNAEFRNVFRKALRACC
Chain of human Adrenergic, Beta 1 Receptor (Adrb1), ADRB1 (gene 153) (P08588 whole entry, looked up): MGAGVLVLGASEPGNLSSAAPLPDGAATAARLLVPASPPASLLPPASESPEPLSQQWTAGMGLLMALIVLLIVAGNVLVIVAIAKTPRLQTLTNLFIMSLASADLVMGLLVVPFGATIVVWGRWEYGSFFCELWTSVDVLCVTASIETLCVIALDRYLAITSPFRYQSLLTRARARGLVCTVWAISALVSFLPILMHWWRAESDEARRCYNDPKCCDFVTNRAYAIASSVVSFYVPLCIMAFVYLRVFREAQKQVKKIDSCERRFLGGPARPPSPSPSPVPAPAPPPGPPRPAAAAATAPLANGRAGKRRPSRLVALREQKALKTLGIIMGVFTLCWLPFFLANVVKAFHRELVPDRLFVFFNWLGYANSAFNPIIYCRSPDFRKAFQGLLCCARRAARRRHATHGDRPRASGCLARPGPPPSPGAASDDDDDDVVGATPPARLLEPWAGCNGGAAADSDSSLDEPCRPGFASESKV
Chain of human Adrenergic, Alpha 2c Receptor (Adra2C), ADRA2C (gene 152) (P18825 whole entry, looked up): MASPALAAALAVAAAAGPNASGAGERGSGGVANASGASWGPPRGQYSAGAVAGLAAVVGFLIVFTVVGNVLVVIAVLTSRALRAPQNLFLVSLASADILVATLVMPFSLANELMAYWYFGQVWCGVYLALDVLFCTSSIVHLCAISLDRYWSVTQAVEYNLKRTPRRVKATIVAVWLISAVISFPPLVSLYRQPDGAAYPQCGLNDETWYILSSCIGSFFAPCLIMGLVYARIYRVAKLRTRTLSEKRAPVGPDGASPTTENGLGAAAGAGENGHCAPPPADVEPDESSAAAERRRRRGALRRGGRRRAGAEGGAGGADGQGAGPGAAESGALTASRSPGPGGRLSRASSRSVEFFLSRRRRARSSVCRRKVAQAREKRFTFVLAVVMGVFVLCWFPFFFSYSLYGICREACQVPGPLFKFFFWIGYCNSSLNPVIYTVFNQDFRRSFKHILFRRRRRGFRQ
Chain of human Serotonin, 5-Hydroxytryptamine Receptor 7 (5HT7), HTR7 (gene 3363) (P34969 whole entry, looked up): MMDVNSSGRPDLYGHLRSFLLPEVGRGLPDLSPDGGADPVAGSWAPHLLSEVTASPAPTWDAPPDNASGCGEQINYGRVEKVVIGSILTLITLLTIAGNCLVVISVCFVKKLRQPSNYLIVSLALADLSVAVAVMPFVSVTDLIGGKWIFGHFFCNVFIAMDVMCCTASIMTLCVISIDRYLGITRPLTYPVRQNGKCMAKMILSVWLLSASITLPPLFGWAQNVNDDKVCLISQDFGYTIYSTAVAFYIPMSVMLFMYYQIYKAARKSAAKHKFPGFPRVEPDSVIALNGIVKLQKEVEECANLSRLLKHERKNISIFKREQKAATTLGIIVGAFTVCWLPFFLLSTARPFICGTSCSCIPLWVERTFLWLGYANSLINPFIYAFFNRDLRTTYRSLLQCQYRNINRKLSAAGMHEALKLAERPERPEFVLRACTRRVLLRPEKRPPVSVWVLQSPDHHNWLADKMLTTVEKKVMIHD
Chain of human Serotonin, 5-Hydroxytryptamine Receptor 2A (5HT2A), HTR2A (gene 3356) (P28223 whole entry, looked up): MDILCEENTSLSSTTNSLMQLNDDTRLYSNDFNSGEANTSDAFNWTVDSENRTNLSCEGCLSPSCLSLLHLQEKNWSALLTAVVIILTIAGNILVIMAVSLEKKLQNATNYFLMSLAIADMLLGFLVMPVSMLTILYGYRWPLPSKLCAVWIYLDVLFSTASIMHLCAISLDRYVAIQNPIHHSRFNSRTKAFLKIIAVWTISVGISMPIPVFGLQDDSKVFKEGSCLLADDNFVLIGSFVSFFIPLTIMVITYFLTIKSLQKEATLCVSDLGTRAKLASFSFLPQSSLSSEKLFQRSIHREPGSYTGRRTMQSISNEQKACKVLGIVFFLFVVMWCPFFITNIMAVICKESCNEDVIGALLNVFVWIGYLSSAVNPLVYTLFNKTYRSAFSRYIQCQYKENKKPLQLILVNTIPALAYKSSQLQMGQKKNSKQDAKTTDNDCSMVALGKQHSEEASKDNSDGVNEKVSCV

As for `CC(C)O.CC(C)O.OCCN(CCO)CCO.OCCN(CCO)CCO.[Ti]`, the result in experiment [1] was inactive.

For the compound `OC(Cc1ccccc1Cl)(Cn1cncn1)C1(Cl)CC1` (stereo not given), the compound was classed as inactive in experiment [2].

Regarding `CCCCCCCCCCBr`, the compound was classed as inactive in experiment [3].

For `CCCCCCCCCCCCN(C)C`, in experiment [3], the outcome was inactive.

`Brc1c(Br)c(Br)c(Oc2c(Br)c(Br)c(Br)c(Br)c2Br)c(Br)c1Br`: the call in experiment [3] was inactive.

Take `O=C1C[C@@H]2OCC=C3CN4CC[C@]56c7ccccc7N1[C@H]5[C@H]2[C@H]3C[C@H]46`: the outcome in experiment [4] was inactive.

In the case of `CCCCOC(C)=O`, the result in experiment [5] and in [6] was inactive.

In the case of `Oc1c(Cl)cc(Cl)cc1Cl`, the outcome in [2] and in [7] was inactive.

On to `CC(C=O)Cc1ccc2c(c1)OCO2` (stereo not given), for which the compound was called inactive in [3].

For `CCCCCCCCCCCCc1cccc(S(=O)(=O)O)c1`, the AC50 is 10.6 µM (active) in experiment [2]; 10.5 µM (active) in [7]; 22.5 µM (active) in experiment [5]; 13.7 µM (active) in experiment [8]; 14.3 µM (active) in [9]; 9.54 µM (active) in experiment [10]. For the same compound, the half-maximal activity concentration (AC50) in experiment [11] is 6.82 µM (active); in [12] it was 13.6 µM (active); in experiment [13] it was 22.5 µM (active); in [14], 25.4 µM (active); in experiment [3] it was 7.44 µM (active); in experiment [15] it was 16.3 µM (active).

Consider `Oc1ccc(Cc2ccc(O)cc2)cc1`, for which the concentration at half-maximal activity (AC50) in experiment [2] was 25 µM (active). In experiment [3], the result was inactive.

In the case of `CCOP(=O)(OCC)OC(=CCl)c1ccc(Cl)cc1Cl`, in [4], the half-maximal activity concentration (AC50) is 18.3 µM (active). Besides, in [6], the compound was called inactive.

Take `N#CCCC(Br)(C#N)CBr` (stereo not given): in [4], the compound was called inactive. In experiment [3], the concentration at half-maximal activity (AC50) is 11 µM (active).

Consider `Oc1cccc(-c2ccccc2)c1`, for which the concentration at half-maximal activity (AC50) in [2] was 10.9 µM (active).

As usually defined, the AC50 is the midpoint of the concentration-response curve, whichever way the signal moves.
